Calls of active or inactive are those of the source.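 Rule for the calls, unless noted: active = inhibition at or above 50% at 10 µM; inactive = inhibition below 50%.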
Assays:
[1] = inhibitors of TNFa-induced NFkB p65 translocation, primary screen, imaging, HUVEC, MLSMR starter and 10KST1 sets (AID 438;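 active = inhibition above 20% together with a positive visual image hit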;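 note: compound added about 3h40 before a 20 min TNFalpha stimulation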;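 for inhibition: signal is the nuclear over cytoplasmic p65 intensity ratio per well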); details: HUVEC TNFa-induced p65 nuclear translocation; cell count: measured here: nuclei count (cytotoxicity indicator), at 2.08 µM; inhibition: at 2 µM, stronger effect = higher value, 0% TNFa-plus-vehicle, 100% no-TNFa wells
[2] = inhibitors of mutant huntingtin aggregation, primary screen, imaging, exon1htt(103Q)mCFP cells, high-content imaging (AID 483;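 active = visual image review flags a hit and inhibition of aggregation exceeds 20%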;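 note: compound exposure lasted 3 days before fixation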;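 for nuclei count: percent of the per-plate median nuclei count of sample wells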); details: exon1htt(103Q)mCFP cell line, aggregate imaging, at 2 µM; inhibition of aggregation: stronger effect = higher value; nuclei count: measured here: cell count, toxicity
[3] = inhibitors of E-selectin induction by TNFa, primary screen, imaging, HUVEC, immunofluorescence, MLSMR starter and 10KST1 sets (AID 487;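 active = visually confirmed hit in the image check and inhibition above 20%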;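 for inhibition: signal is fraction of cell area covered by stained E-selectin grains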;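 for nuclei count: 100% = median nuclei count of all wells on the same plate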); details: HUVEC TNFalpha-induced E-selectin immunofluorescence imaging, at 2 µM; inhibition: stronger effect = higher value; nuclei count: measured here: cell number, toxicity
[4] = target: Voltage-gated potassium channel subunit beta-2 (Rattus norvegicus) (UniProt P62483); assay: KvBeta enzyme negative modulators, primary screen, biochemical, NADPH fluorescence (AID 622;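 active = fluorescence slope higher than the sample average by over 3 SD, cut at about -0.22 in these data, passing the limit was not always enough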;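 note: slope of raw intensity against log time taken from 70 to 1610 s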); details: recombinant KvBeta, 4-cyanobenzaldehyde reduction, at 10 µM, stronger effect = higher value
Voltage-gated potassium channel subunit beta-2 (Rattus norvegicus), sequence (P62483 whole entry, looked up): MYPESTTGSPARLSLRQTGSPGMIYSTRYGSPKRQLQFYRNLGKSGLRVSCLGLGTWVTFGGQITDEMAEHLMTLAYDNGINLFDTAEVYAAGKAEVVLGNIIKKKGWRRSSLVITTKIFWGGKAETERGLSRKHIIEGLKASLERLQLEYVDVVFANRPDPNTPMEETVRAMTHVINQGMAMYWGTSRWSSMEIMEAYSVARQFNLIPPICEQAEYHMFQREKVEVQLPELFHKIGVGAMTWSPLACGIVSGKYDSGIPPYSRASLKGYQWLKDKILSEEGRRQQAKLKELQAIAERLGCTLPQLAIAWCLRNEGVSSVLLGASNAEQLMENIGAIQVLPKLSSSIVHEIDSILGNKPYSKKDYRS

[5] = target: Voltage-gated potassium channel subunit beta-2 (Rattus norvegicus) (UniProt P62483); assay: KvBeta positive modulators, primary screen, biochemical, NADPH fluorescence (AID 623;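 active = NADPH fluorescence slope more negative than the mean of all samples by about 3 SD, 99.7% confidence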;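 note: fluorescence intensity change per second fitted from 20 to 320 s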); details: Recombinant KvBeta, NADPH fluorescence decrease slope, 10 min; at 10 µM; stronger effect = lower value
[6] = target: Alpha-2C adrenergic receptor (Homo sapiens) (UniProt P18825); assay: modulators of alpha2C/GIRK thallium flux, primary screen, cell-based, HEK293 alpha2C/GIRK1/2 (AID 624;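 active = fluorescence slope after compound addition differing from the mean of all screened samples at 99.7% confidence, in either direction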;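 note: slope of fluorescence ratio to pre-addition baseline per second over 15 to 24 s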); details: thallium flux BTC fluorescence, at 10 µM, actives lie on both sides
Alpha-2C adrenergic receptor (Homo sapiens), sequence (P18825 whole entry, looked up): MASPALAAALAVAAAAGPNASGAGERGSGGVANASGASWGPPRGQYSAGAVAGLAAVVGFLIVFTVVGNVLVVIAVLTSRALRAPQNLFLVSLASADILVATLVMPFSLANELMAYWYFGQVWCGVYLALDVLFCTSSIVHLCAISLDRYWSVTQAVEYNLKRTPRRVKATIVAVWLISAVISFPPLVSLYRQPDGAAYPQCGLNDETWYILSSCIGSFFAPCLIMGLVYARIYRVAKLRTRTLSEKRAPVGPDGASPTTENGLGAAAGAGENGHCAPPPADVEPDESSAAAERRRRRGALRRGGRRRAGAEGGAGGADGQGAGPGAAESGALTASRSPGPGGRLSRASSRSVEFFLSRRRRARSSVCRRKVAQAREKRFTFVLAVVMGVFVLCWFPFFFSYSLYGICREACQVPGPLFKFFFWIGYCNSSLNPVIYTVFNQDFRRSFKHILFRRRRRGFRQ

[7] = inhibitors of Sendai virus-induced IRF3 signaling, primary screen, TLR/RLR signaling modifier project, cell-based, Sendai virus stimulus, luciferase, 10K MLSCN set (AID 602276); details: HEK293 RL24 IRF3 luciferase reporter, at 10 µM, stronger effect = higher value;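 note: firefly luciferase from ISG56 promoter only with Renilla not read in this screen; 0% = Sendai virus plus DMSO and 100% = medium plus DMSO without virus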
[8] = inhibitors of poly I:C-induced TLR3 signaling, primary screen, cell-based, poly I:C stimulus, luciferase, 10K MLSCN set (AID 602277;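 active = inhibition of the reporter signal at or above 50%; inactive = inhibition below 50%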); details: HEK293-TLR3 RL24 IRF3 luciferase reporter, at 10 µM, stronger effect = higher value

SMILES | cell count [1] | inhibition [1] | inhibition of aggregation [2] | nuclei count [2] | inhibition [3] | nuclei count [3] | fluorescence slope [4] | NADPH fluorescence slope [5] | slope [6] | inhibition [7] | inhibition [8]
COc1ccc(C2C(C(=O)Nc3cccnc3)=C(C)Nc3nc(-c4cccs4)nn32)cc1OC (stereo not drawn) | 543 | 5.1% (inactive) | 2.5% (inactive) | 84.7% | 3.4% (inactive) | 104% | -0.593 (inactive) | -4.3e-05 (inactive) | 0.0064 (inactive) | 7.94% (inactive) | 31.3% (inactive)
Cc1cc(=O)n(C)c(=O)n1CCCNc1ccccc1 | 489 | -13.1% (inactive) | -3% (inactive) | 126% | -19.5% (inactive) | 113% | -0.333 (inactive) | -3.7e-05 (inactive) | 0.00566 (inactive) | -2.79% (inactive) | 6.15% (inactive)
Cc1ccc(-c2nc3ccccc3[nH]2)s1 | 362 | -13.1% (inactive) | -2.5% (inactive) | 95.2% | -72.7% (inactive) | 101% | -0.277 (inactive) | -1.4e-05 (inactive) | 0.00551 (inactive) | -45.9% (inactive) | -155% (inactive)
COCc1nnc(NC(=O)CCCOc2ccccc2)s1 | 732 | 2.1% (inactive) | -7.8% (inactive) | 92% | -11.3% (inactive) | 103% | -0.42 (inactive) | 9.1e-06 (inactive) | 0.00536 (inactive) | 1.61% (inactive) | 9.03% (inactive)
O=C(CSc1ncnc2c1cnn2Cc1ccccc1)Nc1ccc2c(c1)OCCO2 | 308 | 0.9% (inactive) | 27.1% (inactive) | 94.9% | 11.1% (inactive) | 94.2% | -0.36 (inactive) | -0.00015 (inactive) | 0.00683 (inactive) | 6.25% (inactive) | 17.7% (inactive)
CCCc1nnc(NC(=O)NCCN2C(=O)C3C4C=CC(C4)C3C2=O)s1 (stereo not drawn) | 700 | -10.4% (inactive) | -8.7% (inactive) | 76% | -78.4% (inactive) | 125% | -0.602 (inactive) | 1.8e-06 (inactive) | 0.00718 (inactive) | -17.6% (inactive) | -19.1% (inactive)
CCOc1ccccc1N1Cc2cc(C)c(C)cc2C1 | 576 | 2.9% (inactive) | 22.5% (inactive) | 110% | -9% (inactive) | 118% | -0.543 (inactive) | 1.2e-05 (inactive) | 0.00798 (inactive) | -0.273% (inactive) | -2.86% (inactive)
CCOC(=O)C(C)(C)Sc1nc2c(cnn2-c2ccc(Cl)cc2)c(=O)[nH]1 | 623 | -5.2% (inactive) | -10.2% (inactive) | 119% | -27.2% (inactive) | 102% | -0.59 (inactive) | -5e-05 (inactive) | 0.00733 (inactive) | 9.09% (inactive) | 16.7% (inactive)
CC(C)Cn1c(=O)c(C2=NS(=O)(=O)c3ccccc3N2)c(O)c2ccccc21 | 407 | -0.4% (inactive) | 10.3% (inactive) | 93.8% | -61.6% (inactive) | 125% | -0.353 (inactive) | -0.000128 (inactive) | 0.00697 (inactive) | 15.1% (inactive) | 18% (inactive)
CCc1[nH]nc2c1C1(CCN(C(=O)OCc3ccccc3)CC1)C(C#N)=C(N)O2 | 823 | 0.6% (inactive) | 12.7% (inactive) | 114% | -28.9% (inactive) | 124% | -0.494 (inactive) | -4.5e-05 (inactive) | 0.00458 (inactive) | 17.6% (inactive) | 13.6% (inactive)
CCOc1ccc2c(c1)c1nnc(SCC(=O)N3CCC(C)CC3)nc1n2C | 432 | -0.2% (inactive) | 0.1% (inactive) | 99.9% | -30.2% (inactive) | 114% | -0.326 (inactive) | -5.2e-05 (inactive) | 0.00371 (inactive) | -10.6% (inactive) | -29.5% (inactive)
Cc1cc(CN2CCN(CCC#N)CC2)c(O)c(C2(C)CCCCC2)c1 | 527 | -12.3% (inactive) | 5.3% (inactive) | 98.4% | -197% (inactive) | 90.4% | -0.541 (inactive) | 4e-05 (inactive) | 0.00432 (inactive) | -14.9% (inactive) | 4.95% (inactive)
Cc1cc(C)n2nc(S(=O)(=O)N(C)c3ccccc3)nc2n1 | 679 | -2.6% (inactive) | 16.2% (inactive) | 102% | -66.9% (inactive) | 114% | -0.568 (inactive) | -5.7e-05 (inactive) | 0.00717 (inactive) | 7.86% (inactive) | 34.2% (inactive)
CN(C)S(=O)(=O)c1cccc(C(=O)Nc2cccnc2)c1 | 294 | 10.1% (inactive) | 0% (inactive) | 103% | -79.6% (inactive) | 128% | -0.407 (inactive) | -5.9e-05 (inactive) | 0.00527 (inactive) | 16.5% (inactive) | 10.8% (inactive)
CN(C)c1ccc(-c2nn3c(-c4ccc(Cl)cc4Cl)nnc3s2)cc1 | 321 | 2.6% (inactive) | -10.5% (inactive) | 98.2% | 42.5% (inactive) | 96.6% | -0.552 (inactive) | -3.3e-05 (inactive) | 0.00528 (inactive) | -25.6% (inactive) | 55.1% (active)
CN1CCN(Cc2nc3c(c(=O)n(C)c(=O)n3C)n2Cc2ccccc2Cl)CC1 | 746 | -15.7% (inactive) | 4.7% (inactive) | 100% | -14.4% (inactive) | 105% | -0.409 (inactive) | -2e-05 (inactive) | 0.00482 (inactive) | 4.15% (inactive) | 45.1% (inactive)
COc1ccc(-c2[nH]nc3c2C(c2ccncc2)C(C#N)=C(N)O3)cc1 (stereo not drawn) | 441 | 6% (inactive) | 2.5% (inactive) | 113% | -6.7% (inactive) | 100% | -0.31 (inactive) | -4.4e-05 (inactive) | 0.00483 (inactive) | 6.11% (inactive) | 99% (active)
CC(C)CCn1c(NCCc2ccccc2)nc2c1c(=O)n(C)c(=O)n2C | 753 | -8% (inactive) | 1.3% (inactive) | 120% | -17.6% (inactive) | 108% | -0.409 (inactive) | -7.3e-05 (inactive) | 0.00481 (inactive) | 9.59% (inactive) | 32.1% (inactive)
CCCc1cc(=O)[nH]c(SCc2ccccc2)n1 | 651 | 6.7% (inactive) | -3.9% (inactive) | 99.8% | -110% (inactive) | 101% | -0.6 (inactive) | -1.1e-07 (inactive) | 0.00614 (inactive) | 9.4% (inactive) | 30% (inactive)
CC1CN(c2nc(-c3ccccc3)nc3ccccc23)CC(C)O1 (stereo not drawn) | 407 | -6% (inactive) | -1.5% (inactive) | 99.3% | -29.4% (inactive) | 114% | -0.333 (inactive) | -5.3e-05 (inactive) | 0.00612 (inactive) | 12% (inactive) | 22% (inactive)
CCOC(=O)N1CCN(C(=O)CSc2nnc(-c3cccc(Cl)c3)o2)CC1 | 543 | 11.7% (inactive) | -117% (inactive) | 10.5% | -3.2% (inactive) | 96% | -0.494 (inactive) | -0.000158 (inactive) | 0.00621 (inactive) | 0.178% (inactive) | 18.7% (inactive)
CCS(=O)(=O)N1CCCC(c2nc(-c3cccc(OC)c3)no2)C1 (stereo not drawn) | 730 | -52% (inactive) | -9.9% (inactive) | 92.1% | -66.1% (inactive) | 104% | -0.535 (inactive) | 1.2e-05 (inactive) | 0.00638 (inactive) | -28.7% (inactive) | -59.2% (inactive)
O=C(Nc1cccnc1)Nc1ccccn1 | 571 | -4.3% (inactive) | 6.4% (inactive) | 106% | -6.7% (inactive) | 74.1% | -0.432 (inactive) | -4.6e-05 (inactive) | 0.00395 (inactive) | -5.87% (inactive) | 0.317% (inactive)
O=C(COc1ccc2ccccc2c1)N1CCCC1 | 315 | -1.8% (inactive) | 4% (inactive) | 77.8% | -27.1% (inactive) | 97.9% | -0.28 (inactive) | -1.8e-06 (inactive) | 0.00518 (inactive) | -31.9% (inactive) | -85% (inactive)
CCCc1cc(C(=O)Nc2ccc(C(C)=O)cc2)no1 | 566 | -4.4% (inactive) | 1.1% (inactive) | 128% | -58.4% (inactive) | 110% | -0.559 (inactive) | 1.4e-06 (inactive) | 0.00619 (inactive) | 15.4% (inactive) | -5.79% (inactive)
O=C(CCS(=O)(=O)c1cc(Br)cc2c1N(C(=O)C1CC1)CC2)NCC1CCCO1 (stereo not drawn) | 415 | -0.6% (inactive) | -16.1% (inactive) | 105% | -15.8% (inactive) | 85.8% | -0.314 (inactive) | -1.2e-05 (inactive) | 0.00703 (inactive) | 12.5% (inactive) | -10.9% (inactive)
CC(C)OC(=O)CCCCCN1C(=O)CSC1=S | 448 | -9.2% (inactive) | -5.3% (inactive) | 80.5% | -93.7% (inactive) | 114% | -0.539 (inactive) | -1.3e-05 (inactive) | 0.00459 (inactive) | 1.67% (inactive) | -4.31% (inactive)
CN1CCN(CC#CCC(O)(c2ccccc2)C2CCCC2)CC1 (stereo not drawn) | 415 | 2.2% (inactive) | -1.8% (inactive) | 99.7% | -21.3% (inactive) | 118% | -0.428 (inactive) | -4.8e-05 (inactive) | 0.00551 (inactive) | 7.06% (inactive) | 4.71% (inactive)

Source: PubChem BioAssay
